# IDE act = human IDE activators in live cells, primary screen, fluorescence polarization, HEK cells, FAbeta-B substrate | 0.073% of 340,000 active | FAbeta-B cleavage; 0% vehicle, 100% cell-free pure enzyme wells | activation, % at 5.96 µM | Insulin-degrading enzyme (Homo sapiens), P14735;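 active = activation above the mean of all tested compounds plus 3 SD, set per screening campaign, cut at about 17% in these data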
# LANA-H2B inh = blockers of LANA interaction with H2A/H2B – biochemical, FP readout, HTS, primary screen; AID 2629, 2010; Protein LANA1 (Human herpesvirus 8 type P (isolate GK18)), Q9QR71; 0.6% of 320,000 active; inhibition, % (test concentration not listed); cell-free LANA-H2A/H2B peptide, fluorescence polarization; in the data active = inhibition mostly above about 10%, no sharp cut-off; inactive = mostly below about 6.7%
# IDE inh = human IDE inhibitors in live cells, primary screen, fluorescence polarization, HEK cells, FAbetaB substrate; 0.41% of 320,000 active; inhibition, % at 5.59 µM; FAbetaB cleavage;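 active = percent inhibition above the average of all tested compounds plus 3 SD, set per screening campaign, cut at about 16% in these data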;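 also: IDE supplied by intact live HEK cells; FP after avidin binding of uncleaved biotin substrate so inhibition keeps polarization high; 0% = DMSO wells and 100% = 60 µM reference IDE inhibitor Ii1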
# HDAC3 inhib = HDAC3 deacetylase inhibitors, primary screen, biochemical, fluorescence, cell-free homogeneous | AID 2718, 2010 | recombinant HDAC3, fluorogenic peptide/trypsin coupled | 0.15% of 320,000 active | Histone deacetylase 3 (Homo sapiens), O15379 | inhibition, % at 8.3 µM; in the data active = inhibition above about 26%, passing the limit was not always enough
# Target sequence (O15379 whole entry, looked up): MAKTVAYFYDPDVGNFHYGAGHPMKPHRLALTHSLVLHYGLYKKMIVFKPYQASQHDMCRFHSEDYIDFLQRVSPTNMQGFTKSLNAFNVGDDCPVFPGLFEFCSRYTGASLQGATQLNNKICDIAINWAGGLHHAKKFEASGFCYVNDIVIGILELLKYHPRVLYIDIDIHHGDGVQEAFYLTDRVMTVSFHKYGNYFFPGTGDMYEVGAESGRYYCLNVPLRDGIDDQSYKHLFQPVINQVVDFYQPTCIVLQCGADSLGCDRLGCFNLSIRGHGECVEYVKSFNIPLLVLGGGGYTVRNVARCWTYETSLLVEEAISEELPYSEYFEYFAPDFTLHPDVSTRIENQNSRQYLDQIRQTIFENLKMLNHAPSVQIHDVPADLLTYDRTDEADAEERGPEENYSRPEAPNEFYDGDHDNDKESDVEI
# IDE inh confirm = human IDE inhibitors in live cells, confirmation, fluorescence polarization, HEK cells, FAbetaB substrate; shares compounds with IDE inh; AID 435028, 2010; inhibition, % at 5.59 µM; FAbetaB cleavage; 51% of 1,200 active;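 active = mean inhibition across triplicate wells above the cutoff set by the earlier primary insulin-degrading enzyme screen, cut at about 16% in these data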;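 also: 0% = DMSO wells and 100% = 60 µM reference IDE inhibitor Ii1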
# HEK cytotox = cytotoxicity in HEK cells, cytotoxicity control for IDE inhibitor project, cell-based, luminescence | shares compounds with IDE inh | HEK293 cytotoxicity, ATP luminescence | inhibition, % at 5.59 µM | 28% of 1,200 active; in the data active = inhibition above about 22%;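 also: 0% = vehicle wells and 100% = reference cytotoxic drug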
# * = called active by the depositor; / = no result given. Compounds with a hit are over-represented: about 1.1% of the library has one in this group of screens.
SMILES,IDE act,LANA-H2B inh,IDE inh,HDAC3 inhib,IDE inh confirm,HEK cytotox
C#CCOC(=O)c1ccccc1C(=O)OCC#C,-3.2,-0.4,2.5,-3.3,/,/
COc1ccc(/C=C(/NC(=O)c2ccccc2)C(=O)N/N=C/c2cccs2)cc1OC,-0.2,-1.2,5.5,11.2,/,/
O=C(N/N=C/c1coc2ccccc2c1=O)c1ccncc1,-2.4,0.7,/,-1.1,/,/
N=C1/C(=C\c2coc3ccccc3c2=O)C(=O)N=C2SC(c3ccncc3)=NN12,-35.3,-23.0,42.4*,/,20.0*,5.8
Cc1ccnc2nc(C(=O)OCC(=O)Nc3ccc([N+](=O)[O-])cc3Br)nn12,2.2,1.0,-1.4,1.5,/,/
CCOC(=O)c1c(NC(=O)COC(=O)CNC(=O)c2ccco2)sc(C(C)=O)c1C,-6.8,/,17.5*,/,9.1,5.5
COc1ccccc1OC(=O)CCN1c2ccccc2Sc2ccccc21,0.2,-2.3,3.4,1.1,/,/
O=C(O)CC/C(=N/NC(=O)c1cn(-c2ccccc2)nc1-c1ccccc1)C(=O)O,1.0,2.7,-3.8,-5.0,/,/
Cc1ccc2c(c1)CCCN2S(=O)(=O)c1cccc(C(=O)Nc2ccccc2C(=O)O)c1,-82.6,0.1,40.8*,5.5,23.5*,25.6*
COc1ccc(/C=N/n2c(C)nc3sc(C)c(C)c3c2=O)cc1,/,1.0,7.5,-3.4,/,/
Brc1cc2[nH]cnc2c2ccccc12,-39.1,-1.9,21.6*,6.7,11.3,16.4
COc1cc(/C=C2/SC(=S)N(CC(=O)O)C2=O)ccc1OC(=O)c1ccco1,-18.7,-1.4,26.1*,20.2,89.7*,9.2
CSC1=NSC2=NC(=O)/C(=C\c3coc4ccccc4c3=O)C(=N)N12,-62.9,9.3,42.8*,-1.9,45.6*,6.5
CC1Cc2ccccc2N1C(=O)CSc1nnc2c(n1)[nH]c1ccc(F)cc12 (stereo not drawn),1.7,-3.2,-0.2,-2.2,/,/
CN(C)c1ccc(/C=C(/C#N)C(=O)NCc2ccccc2)o1,-125.7,-7.0,97.0*,1.5,121.7*,8.6
COc1cc(/C=C2/SC(=Nc3ccc(O)cc3)NC2=O)ccc1O,-41.1,-10.4,35.4*,0.5,59.5*,59.4*
Cc1cccc(C)c1N1CCN(c2cc(Cl)nc(N)n2)CC1,-8.2,-1.0,17.5*,-2.0,4.4,14.0
O=c1cc(O)nc(SCc2ccccc2)n1-c1ccc(Cl)cc1,-1.0,0.9,5.3,-1.7,/,/
O=C(Nc1ccccc1C(=O)N1CCCCC1)c1cc(F)c(F)cc1Cl,5.0,-5.3,-3.5,1.7,/,/
COc1cc(/C=C2\SC(=S)N(NC(=O)c3ccncc3)C2=O)ccc1O,-136.3,-7.0,80.8*,/,165.4*,5.9
Cn1cc(/C=C/c2cc[n+](C)cc2)c2cc(F)ccc21,-24.8,-187.8,31.3*,10.6,75.3*,77.5*
Nc1c(/C=C2/C=CC(=O)C(O)=C2)c(=O)nc2sc(CC(=O)N3CCCC3)nn12,-12.1,2.5,2.7,8.1,/,/
CCOc1ccc(S(=O)(=O)Nc2ccccc2C(=O)N2CCOCC2)cc1,0.6,-0.7,-6.0,-4.1,/,/
O=C(C/C=N\OCc1ccc([N+](=O)[O-])cc1)Nc1ccccc1,-1.0,-6.6,2.8,0.0,/,/
CCCCCN(C(=O)CCC(=O)OCC(=O)c1ccc(C(C)CC)cc1)c1c(N)n(CCCC)c(=O)[nH]c1=O (stereo not drawn),-4.1,-10.4,17.0*,-3.3,10.1,13.4
Cc1ccc(-c2csc(NC(=O)CCCc3cccs3)n2)cc1,1.2,-8.7,3.7,-2.0,/,/
N/C(=N\OC(=O)Nc1ccccc1)c1ncc([N+](=O)[O-])s1,-0.3,-0.3,4.5,2.3,/,/
CCc1ccc(C(=O)/C=C2\Sc3ccccc3NC2=O)cc1,-2.3,-6.5,18.4*,-11.3,2.5,8.9
CCOc1cc(/C=C2\SC(=S)N(NC(=O)c3cccnc3)C2=O)ccc1O,/,-2.8,40.7*,13.8,148.2*,8.3
CCOc1ccccc1-n1c(SCC(=O)N2CCCc3ccccc32)nnc1-c1cccnc1,-37.6,-1.7,33.0*,-3.2,16.6*,15.8

# Bioassay records deposited in PubChem BioAssay by several laboratories.
